# Rows were chosen to be rich in hits. Some 1.8% of all compounds tested hit in one or more screens of this group.
# ERAP1 inh: ERAP1 (human) enzyme inhibition | Q9NZ08 | recombinant ERAP1, Leu-AMC fluorescence, 60 min | inhibition, % at 10.7 µM | actives 0.15% (n = 340,000);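 active = mean replicate inhibition of at least 30%, or all replicates individually reaching that 30% level; inactive = mean below 30% and not every replicate reaching it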
# PDI inh: blocks human protein disulfide isomerase activity; P07237; PDI insulin aggregation turbidity, A650, 90 min; inhibition, % at 10 µM; actives 0.052% (n = 350,000); AID 588391;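 active = mean inhibition across replicates of 30% or more, whatever share of single replicates reach that level; inconclusive = mean inhibition below 30% while every single replicate reaches 30%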
# Target sequence (P07237 whole entry, looked up): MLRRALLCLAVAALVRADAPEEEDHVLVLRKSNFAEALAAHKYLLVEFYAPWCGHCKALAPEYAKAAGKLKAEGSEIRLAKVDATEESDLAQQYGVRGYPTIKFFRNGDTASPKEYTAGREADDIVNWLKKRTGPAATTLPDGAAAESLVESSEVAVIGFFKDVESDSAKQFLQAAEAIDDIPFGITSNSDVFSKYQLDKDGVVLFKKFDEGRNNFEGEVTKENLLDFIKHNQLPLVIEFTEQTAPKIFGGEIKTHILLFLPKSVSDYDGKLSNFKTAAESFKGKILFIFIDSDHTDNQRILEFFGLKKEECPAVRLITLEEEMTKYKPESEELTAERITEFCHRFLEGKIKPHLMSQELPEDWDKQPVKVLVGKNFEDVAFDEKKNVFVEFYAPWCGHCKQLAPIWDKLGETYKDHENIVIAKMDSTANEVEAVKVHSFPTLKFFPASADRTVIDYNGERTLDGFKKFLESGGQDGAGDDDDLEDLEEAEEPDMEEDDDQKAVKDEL
# ERp5 block: ERp5 (human) disulfide isomerase inhibition; ERp5 insulin aggregation, absorbance 650 nm, 90 min; inhibition, % at 9.99 µM; actives 0.05% (n = 350,000); AID 651711;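 active = mean replicate inhibition above about 25%, with every replicate also reaching it, limit read from the data, passing the limit was not always enough; inconclusive = only one of those two criteria met; inactive = neither criterion met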
# DENV2 CPE: DENV2-induced cell death inhibition; DENV2-infected cells, cytopathic effect rescue, plate reader; CPE inhibition, % at 9.99 µM; actives 1.7% (n = 350,000); in the data active = CPE inhibition above about 20%, passing the limit was not always enough; inconclusive = no clear call, values can overlap the other calls; tested in BHK-21 cells
# AF4-AF9 inh: MLL-AF4/AF9 protein interaction inhibition; P42568; AlphaScreen, biotin-AF4 peptide binding to FLAG-AF9; inhibition, % at 10 µM; actives 0.47% (n = 350,000);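 active = every replicate reaching a set inhibition limit, whatever the replicate mean, cut at about 25% in these data; inconclusive = mean inhibition reaches that limit but some replicates miss it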
# Numbers stand for hits; - = inactive; ? = inconclusive; . = no result given; ! = not confirmed by another sample.
SMILES,ERAP1 inh,PDI inh,ERp5 block,DENV2 CPE,AF4-AF9 inh
C[C@@H]1CN([C@H](C)CO)C(=O)Cc2cc(NC(=O)CCC(F)(F)F)ccc2O[C@H]1CN(C)Cc1ccc2c(c1)OCO2,-,.,-,44.8,-
Cc1ccc([C@H]2N[C@]3(CCCN(Cc4ccco4)C3=O)[C@H]3C(=O)N(C)C(=O)[C@@H]23)cc1,-,-,-,59.5,-
COc1ccc2c3c([nH]c2c1)[C@@H](CO)N(C(=O)c1ccccn1)CC31CN(C(=O)C2CCCC2)C1,-,.,-,24,-
C[C@H](CO)N1C[C@H](C)[C@H](CN(C)Cc2cccnc2)Oc2ncc(C#CC3(O)CCCC3)cc2C1=O,-,.,-,-,-
Cc1ccc(NC(=O)c2ccc(-n3cccn3)c([N+](=O)[O-])c2)cc1,.,-,.,.,.
C[C@H]1CCCCO[C@H](CN(C)C(=O)CCCN(C)C)[C@@H](C)CN([C@@H](C)CO)C(=O)c2cc(NC(=O)c3ccccc3)ccc2O1,-,.,-,52.9,-
CCN1[C@@H]2Cn3c(ccc(-c4ccccc4OC)c3=O)[C@H]1[C@@H](C(=O)N[C@@H](C)c1ccccc1)[C@@H]2CO,-,.,-,-,-
C[C@H](CO)N1C[C@H](C)[C@H](CN(C)S(=O)(=O)c2cn(C)cn2)Oc2ccc(NS(=O)(=O)c3ccc(F)cc3)cc2CC1=O,-,.,-,-,-
CCCNC(=O)N1[C@@H]2CNC[C@H]1C2c1ccc(-c2ccc(C)cc2)cc1 (some centres not stated),.,.,.,38,.
Cc1ccc(S(=O)(=O)N(C)C[C@H]2Oc3ccc(NS(=O)(=O)c4ccc(F)cc4)cc3C(=O)N([C@H](C)CO)C[C@@H]2C)cc1,.,.,.,81.8,.
C[C@@H]1CN([C@@H](C)CO)C(=O)c2cccc(NC(=O)C3CCOCC3)c2O[C@@H]1CN(C)Cc1ccc(Oc2ccccc2)cc1,-,.,-,-,-
CCCCCN(C(=O)CCc1cn(CCCCC)c2ccccc12)c1ccc(Oc2cccnc2)cc1,-,.,-,91,.
N#C[C@@H]1[C@@H](c2ccccc2C2=CCCCC2)[C@H](CO)N1C(=O)NC1CCCC1,-,.,-,73,-
COCC(=O)N(C)C[C@H]1Oc2ncc(C#Cc3cccnc3)cc2C(=O)N([C@H](C)CO)C[C@H]1C,-,.,-,24,-
CO[C@@H]1CN(C)C(=O)c2ccc(NC(=O)NC(C)C)cc2OC[C@@H](C)N(CCC(F)(F)F)C[C@@H]1C,-,.,-,32.8,-
CCC(C)[C@H]1CNCCN1CCc1cc(C(F)(F)F)cc(C(F)(F)F)c1 (some centres not stated),-,-,-,44,-
O=C(N[C@@H]1C=C[C@H](CC(=O)N2CCN(c3ccccc3)CC2)O[C@H]1CO)c1ccccc1,-,.,-,-,-
CC(=O)N1[C@H](CO)[C@H](c2ccc(-c3ccccc3)cc2)[C@@H]1CNC(=O)C1CC1,.,.,.,-,.
O=C(C[C@H]1C[C@H]2c3cc(NC(=O)Cc4ccncc4)ccc3O[C@H]2[C@H](CO)O1)NCc1cccnc1,-,.,-,-,-
Cc1ccc(S(=O)(=O)Nc2ccc3c(c2)C(=O)N([C@H](C)CO)C[C@H](C)[C@H](CN(C)S(=O)(=O)c2ccc(C)cc2)OCCCC[C@H](C)O3)cc1,-,.,-,-,-
CCCN1CCC2(CC1)CN(Cc1ccccc1OC)[C@H](CO)c1c2c2ccc(OC)cc2n1C,.,.,.,-,-
COc1cccc(-c2cn(CC[C@@H]3CC[C@H](NC(C)=O)[C@@H](CO)O3)nn2)c1,-,.,-,.,-
CO[C@@H]1CN(C)C(=O)c2cc(NC(=O)c3cnccn3)ccc2OC[C@@H](C)N(C(C)=O)C[C@@H]1C,-,.,-,-,-
C[C@@H]1CCCCO[C@H](CN(C)C)[C@H](C)CN([C@H](C)CO)C(=O)c2cc(NC(=O)c3ccncc3)ccc2O1,-,.,-,34,-
CCc1ccc2c(F)cccc2n1,-,.,-,60,-
SMILES,ERAP1 inh,PDI inh,ERp5 block,DENV2 CPE,AF4-AF9 inh
C[C@@H]1CCCCO[C@@H](CN(C)C(=O)Nc2ccc(C(F)(F)F)cc2)[C@@H](C)CN([C@@H](C)CO)C(=O)c2cc(NC(=O)C3CCCCC3)ccc2O1,-,.,.,-,-
Brc1ccc(-c2nnc(-c3cccnc3)o2)cc1,-,-,-,81.6,.
CO[C@H]1CN(C)C(=O)c2cc(NC(=O)CC(F)(F)F)ccc2OC[C@H](C)N(CC2CC2)C[C@H]1C,.,.,.,54,.
C[C@@H]1CCCCO[C@@H](CN(C)C(=O)CCCN(C)C)[C@@H](C)CN([C@H](C)CO)C(=O)c2cc(NC(=O)Cc3ccccc3)ccc2O1,-,.,-,141.9,-
COc1ccc(NC(=O)Nc2ccc3c(c2)C(=O)N([C@H](C)CO)C[C@H](C)[C@@H](CN(C)C(=O)C2CCCCC2)OCCCC[C@@H](C)O3)cc1,-,.,-,32,-
C[C@@H]1CN([C@@H](C)CO)C(=O)c2cc(NC(=O)CCCN(C)C)ccc2O[C@@H](C)CCCCO[C@@H]1CN(C)C(=O)Cc1ccccc1,-,.,-,63.8,-
COc1ccc(CCNC2CC(=O)N(C3CCCCC3)C2=O)cc1OC (configuration not stated),-,-,-,26,-
C[C@H](CO)N1C[C@H](C)[C@H](CN(C)C(=O)Nc2ccc(C(F)(F)F)cc2)OCCCC[C@H](C)Oc2ccc(NC(=O)Nc3ccc4c(c3)OCO4)cc2C1=O,-,.,-,-,-
Cn1c2ccccc2c(=O)c2cc(C#Cc3ccsc3)ccc21,.,-,-,66,-
CCCC(=O)Nc1cc(OC)c(NC(=S)Nc2cccc(C)c2)cc1OC,-,-,-,92,-
Cc1ccc([C@H]2N[C@]3(CCCN(Cc4cccn4C)C3=O)[C@H]3C(=O)N(Cc4ccccc4)C(=O)[C@@H]23)cc1,-,-,-,-,-
COc1ccccc1S(=O)(=O)N1C[C@H](O)COC[C@H]2O[C@@H](CC(=O)O)CC[C@@H]21,-,.,36,-,-
O=C(Cc1cccnc1)N1CC(=O)N2[C@H](CO)[C@H](c3ccc(C#CC4CCCCC4)cc3)[C@H]2C1,.,.,-,-,.
COc1ccc(NC(=O)Nc2ccc3c(c2)[C@H]2C[C@H](CC(=O)N4CCCCC4)O[C@@H](CO)[C@H]2O3)cc1,-,.,-,-,-
CNC[C@@H]1OCCCC[C@@H](C)Oc2ccc(NC(=O)c3ccncc3)cc2C(=O)N([C@H](C)CO)C[C@@H]1C,-,.,-,-,-
C[C@H](CO)N1C[C@H](C)[C@H](CN(C)Cc2ccc(C(=O)O)cc2)Oc2ccc(NS(=O)(=O)c3cccs3)cc2CC1=O,-,.,-,-,-
COc1ccc(C2CC(c3ccc4ccccc4c3)=NN2C(=O)CNC2CCCCC2)cc1 (configuration not stated),-,-,-,.,28.2
C[C@H]1CN([C@@H](C)CO)C(=O)Cc2cc(NS(=O)(=O)c3ccccc3)ccc2O[C@@H]1CN(C)Cc1ccccc1,-,.,-,-,-
O=C(C1CCCC1)N1CC2(C1)[C@H](c1ccccc1)[C@@H](CO)N2CC1CC1,-,.,-,-,-

# Compound activity deposited in PubChem BioAssay by Broad Institute.
